# Results as given in PubChem BioAssay (NCATS).
# Where “and” joins values, the source holds several entries; their conditions need not be identical. Equal entries are not always repeated. Results filed as inconclusive are left out. Values without a mark were called inactive. Calls of active or inactive are those of the source. Unless noted, calls follow the shape of the dose curve; as a rule, active = well fitted inhibition curve with a large enough effect; inconclusive = small, poorly fitted or top-dose-only effect; inactive = flat fitted curve, though single readings scatter.
# Molecular target: Thyroid hormone receptor beta (Homo sapiens) (UniProt P10828)
# Sequence (P10828 whole entry, looked up): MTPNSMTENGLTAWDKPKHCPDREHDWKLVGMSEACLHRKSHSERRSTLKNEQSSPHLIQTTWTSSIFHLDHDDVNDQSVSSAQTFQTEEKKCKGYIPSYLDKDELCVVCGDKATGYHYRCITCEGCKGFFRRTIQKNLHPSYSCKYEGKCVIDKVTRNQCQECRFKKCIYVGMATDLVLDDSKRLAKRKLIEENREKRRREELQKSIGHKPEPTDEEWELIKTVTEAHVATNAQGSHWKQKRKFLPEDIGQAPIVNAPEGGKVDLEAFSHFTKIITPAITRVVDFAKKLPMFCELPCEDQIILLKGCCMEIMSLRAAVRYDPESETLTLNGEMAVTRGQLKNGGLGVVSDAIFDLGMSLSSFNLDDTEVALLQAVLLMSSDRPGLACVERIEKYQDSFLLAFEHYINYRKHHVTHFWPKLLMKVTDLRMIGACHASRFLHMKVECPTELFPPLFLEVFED
# Test: qHTS assay for small molecule antagonists of thyroid hormone receptor beta signaling (AID 588547; active = well fitted inhibition curve with a large enough effect in the signal ratio, with a control signal flat, not every such curve was filed as active; the % refers to the signal ratio;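 also: cells stimulated with 0.4 nM T3 agonist during compound exposure; % is scaled to controls: 0 for no effect and ±100 for the full control effect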)
# Settings: TR-UAS-bla HEK293, beta-lactamase ratio, antagonist mode, 18 h
# How it was run: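 TR-UAS-bla GripTite HEK293 cells in 2% charcoal/dextran FBS medium were preincubated 4 h at 37 C, given compound (0.59 nM to 92 uM) plus 0.4 nM T3 (final) for 18 h, then CCF4 for 2 h at RT; Hill fit gave IC50.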
row,Structure (SMILES),activity change % (negative = inhibition)
1,CCCCCCc1ccc(-c2ccc(C#N)cc2)cc1,6.73%
2,CCCCCCCCOc1ccc(C(=O)O)cc1,10%
3,Oc1c(Cl)cc(Cl)c(Cl)c1Cl,-15.9% and 13.1%
4,CC(C)OCC1CO1 (stereo not drawn),8.25%
5,C/C(Cl)=C/CCl,0.318%
6,O=c1[nH]ncc2ccccc12,-18.2%
7,c1ccc(COCc2ccccc2)cc1,-18.1%
8,O=[N+]([O-])c1cccc(I)c1,-8.55%
9,Nc1ccc2c(c1)C(=O)c1ccccc1C2=O,-15.9%
10,c1ccc2c(c1)ccc1ccccc12,0.286%
11,Nc1ccc(N=Nc2ccccc2)c(N)c1,1.36%
12,Cc1ccc(C(=O)O)cc1[N+](=O)[O-],2.7%
13,COc1ccc([N+](=O)[O-])cc1N,-27.9%
14,OCC(CO)(CBr)CBr,-10.9% and 7.42%
15,Nc1cc(C(=O)O)c(O)c(S(=O)(=O)O)c1,-10.1%
16,Oc1ccc2c(c1)OCO2,5.85%
17,c1ccncc1,-8.3%

row,Structure (SMILES),activity change % (negative = inhibition)
1,CC(=O)OC1CC(C)OC(C)O1 (stereo not drawn),-11% and -10.6%
2,O=C(OCc1ccccc1)c1ccccc1O,-8.64%
3,c1c[nH]cn1,-11.5%
4,c1ccc(SCCSc2ccccc2)cc1,8.32%
5,O=C(O)/C=C/c1ccc(/C=C/C(=O)O)cc1,2.91%
6,CCCCOC(=O)COc1ccc(Cl)cc1Cl,7.32% and -4.27%
7,CC(=O)OC(C(=O)c1ccccc1)c1ccccc1 (stereo not drawn),4.95%
8,CCCCCCN,-5.98%
9,CCC(Cl)CC(Cl)C(Cl)C(Cl)C(Cl)C(C)Cl (stereo not drawn),-1.45%
10,COc1ccc(C)cc1N,-19.2%
11,CCc1ccc(C(c2ccc(CC)cc2)C(Cl)Cl)cc1,13.5%
12,O=[N+]([O-])c1ccccc1Nc1ccccc1,8.34%
13,C=CC1CO1 (stereo not drawn),4.27%
14,COc1cc(-c2ccc(N=C=O)c(OC)c2)ccc1N=C=O,-7.61%
15,CCOC(=O)C1OC1c1ccccc1 (stereo not drawn),6.36%
16,COc1ccc(C(=O)Nc2ccccc2)cc1[N+](=O)[O-],2.48%

# Molecular target: Voltage-gated inwardly rectifying potassium channel KCNH2 (Homo sapiens) (UniProt Q12809)
# Sequence (Q12809 whole entry, looked up): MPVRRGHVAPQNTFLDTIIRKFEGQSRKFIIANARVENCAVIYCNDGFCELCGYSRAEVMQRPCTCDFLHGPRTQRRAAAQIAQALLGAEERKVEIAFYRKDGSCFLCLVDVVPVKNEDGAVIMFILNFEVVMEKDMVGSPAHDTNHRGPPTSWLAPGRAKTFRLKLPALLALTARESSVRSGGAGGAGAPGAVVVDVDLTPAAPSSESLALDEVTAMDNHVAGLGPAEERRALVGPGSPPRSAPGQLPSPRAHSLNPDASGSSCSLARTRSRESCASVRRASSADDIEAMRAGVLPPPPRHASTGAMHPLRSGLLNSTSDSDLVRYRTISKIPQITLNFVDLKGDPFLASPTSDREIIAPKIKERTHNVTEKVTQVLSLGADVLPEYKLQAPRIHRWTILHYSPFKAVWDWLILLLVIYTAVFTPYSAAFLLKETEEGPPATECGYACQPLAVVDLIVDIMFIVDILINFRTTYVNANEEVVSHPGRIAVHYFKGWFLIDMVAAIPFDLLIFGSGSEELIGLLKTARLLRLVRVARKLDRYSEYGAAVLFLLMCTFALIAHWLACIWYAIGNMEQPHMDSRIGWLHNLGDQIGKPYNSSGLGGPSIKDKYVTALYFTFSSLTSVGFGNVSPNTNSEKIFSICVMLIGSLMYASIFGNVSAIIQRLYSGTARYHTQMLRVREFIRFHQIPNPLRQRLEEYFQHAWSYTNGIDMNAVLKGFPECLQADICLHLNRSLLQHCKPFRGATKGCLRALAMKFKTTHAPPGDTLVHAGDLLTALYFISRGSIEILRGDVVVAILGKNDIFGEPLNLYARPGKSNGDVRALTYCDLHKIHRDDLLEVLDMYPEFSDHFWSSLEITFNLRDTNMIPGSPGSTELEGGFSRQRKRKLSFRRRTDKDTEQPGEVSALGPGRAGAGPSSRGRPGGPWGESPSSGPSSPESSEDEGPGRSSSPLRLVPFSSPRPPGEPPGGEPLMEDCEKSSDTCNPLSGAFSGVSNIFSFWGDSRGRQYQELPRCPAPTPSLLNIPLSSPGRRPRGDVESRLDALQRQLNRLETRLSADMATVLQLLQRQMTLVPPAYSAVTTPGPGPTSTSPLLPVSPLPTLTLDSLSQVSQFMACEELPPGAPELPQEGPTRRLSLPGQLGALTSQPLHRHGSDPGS
# Test: qHTS Assay for Small Molecule Inhibitors of the Human hERG Channel Activity (AID 588834);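 also: lower thallium flux fluorescence means stronger hERG block; nearly all actives have a fitted effect of over 50% in size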; also: potency is read from the fitted curve at half-maximal effect; as to activity change, negative = inhibition: top concentration of the series differs between compounds; % is scaled to controls: 0 for no effect and ±100 for the full control effect
# Settings: U2OS BacMam hERG, FluxOR thallium flux fluorescence; series mostly up to 92.2 µM; activity change, negative = inhibition: at the top concentration
# How it was run: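 Homogeneous FluxOR thallium flux assay using hERG-expressing U2OS cells (BacMam). Compound treatment about 10 minutes preceded stimulation; reduced fluorescence taken as channel block.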
Structure (SMILES),"activity change, negative = inhibition",Potency
Nc1cnn([C@@H]2O[C@H](CO)[C@@H](O)[C@H]2O)c(=O)n1,-0.9%,–
CCCCCCCCOc1ccc(C(=O)O)cc1,11.3%,–
Oc1c(Cl)cc(Cl)c(Cl)c1Cl,4.54%,–
CC(C)OCC1CO1 (stereo not drawn),0.352%,–
C/C(Cl)=C/CCl,-0.595%,–
O=[N+]([O-])c1cccc(I)c1,9.9%,–
c1ccc2c(c1)ccc1ccccc12,47.9%,–
Cc1ccc(C(=O)O)cc1[N+](=O)[O-],8.96%,–
COc1ccc([N+](=O)[O-])cc1N,1.31%,–
c1ccncc1,10.4%,–
CC(=O)OC1CC(C)OC(C)O1 (stereo not drawn),1.76%,–
O=C(OCc1ccccc1)c1ccccc1O,–,39.8 µM (active)
CCN(CC)c1ccc2c(C)cc(=O)oc2c1,-15%,–
c1c[nH]cn1,6.98%,–
CCCCCCN,1.05%,–
O=[N+]([O-])c1ccccc1Nc1ccccc1,–,35.5 µM (active)
COc1cc(-c2ccc(N=C=O)c(OC)c2)ccc1N=C=O,14.6%,–
COc1ccc(C(=O)Nc2ccccc2)cc1[N+](=O)[O-],-19.1%,–

# Tested on: not listed separately
# Test: qHTS assay for small molecule agonists of the antioxidant response element (ARE) signaling pathway (AID 651741; active = well fitted activation curve with a large enough effect in the signal ratio; the % refers to the signal ratio; also: potency is read from the fitted curve at half-maximal effect; as to activation: % of control where 0% means no effect)
# Settings: HepG2 ARE-bla reporter, beta-lactamase FRET ratio, 16 h; series mostly up to 96 µM; activation: at the top concentration
# How it was run: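 Reporter: beta-lactamase under ARE, stably in HepG2. Exposure: 16 h, 37 C, compounds delivered in DMSO by pin tool after 5 h cell preincubation. Readout: FRET substrate fluorescence after 2 h at RT.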
Structure (SMILES),activation,Potency
Nc1cnn([C@@H]2O[C@H](CO)[C@@H](O)[C@H]2O)c(=O)n1,-2.09%,–
Oc1c(Cl)cc(Cl)c(Cl)c1Cl,–,33.5 µM (active)
CC(C)OCC1CO1 (stereo not drawn),1.74%,–
CCCCNCC,0.855%,–
O=c1[nH]ncc2ccccc12,4.76%,–
c1ccc(COCc2ccccc2)cc1,3.7%,–
O=[N+]([O-])c1cccc(I)c1,3.46%,–
Nc1ccc2c(c1)C(=O)c1ccccc1C2=O,–,10.6 µM (active) and 48.6 µM (active)
c1ccc2c(c1)ccc1ccccc12,-0.973%,–
Nc1ccc(N=Nc2ccccc2)c(N)c1,–,42.2 µM (active)
COc1ccc([N+](=O)[O-])cc1N,–,30.6 µM (active)
OCC(CO)(CBr)CBr,-0.88%,–
Nc1cc(C(=O)O)c(O)c(S(=O)(=O)O)c1,1.23%,–
Oc1ccc2c(c1)OCO2,4.77%,–
c1ccncc1,7.93%,–
CC(=O)OC1CC(C)OC(C)O1 (stereo not drawn),–,61.1 µM (active)
C/C=C/C=C/C=O,–,37.6 µM (active)
CCN(CC)c1ccc2c(C)cc(=O)oc2c1,–,37.6 µM (active)
c1c[nH]cn1,-1.95%,–
O=C(O)/C=C/c1ccc(/C=C/C(=O)O)cc1,2.81%,–
CCCCOC(=O)COc1ccc(Cl)cc1Cl,–,inactive
CC(=O)Nc1cccc(C)c1,7.55%,–
CCC(Cl)CC(Cl)C(Cl)C(Cl)C(Cl)C(C)Cl (stereo not drawn),–,66.8 µM (active)
COc1ccc(C)cc1N,2.44%,–
CCc1ccc(C(c2ccc(CC)cc2)C(Cl)Cl)cc1,–,66.8 µM (active)
C=CC1CO1 (stereo not drawn),8.15%,–
COc1cc(-c2ccc(N=C=O)c(OC)c2)ccc1N=C=O,–,2.37 µM (active)
